The test system of one assay is IL-6-GFP PC-9GR. The experiment in a line: cell viability (CCK-8 OD) relative to DMSO control (fraction of control); higher = more viable cells. As to conditions: compound concentration: 10 uM; treatment time: 48 h. The essentials:
(§1)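 A purchased 510-compound library was screened at a final 10 μM for 48 h against PC-9 and PC-9GR lung cancer cells overexpressing IL-6-GFP via a lentiviral construct, seeded at 3000 cells/well in 96-well plates. GFP imaging was done on a parallel plate set. For viability, CCK-8 absorbance was recorded and each well's optical density was divided by that of the vehicle control well. There were two independent replicates.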

The test system of a further assay is IL-6-GFP PC-9. The description is as above. The conditions noted are these: compound concentration: 10 uM; treatment time: 48 h. An outline of the steps:
as §1

This passage reports cell viability results from the supplement of paper PMC8866396.

SMILES strings stand for the structures. ± gives the standard deviation of the averaged measurements.

Turning to `COc1cc2nccc(Oc3ccc(NC(=O)NC4CC4)c(Cl)c3)c2cc1C(N)=O` [Lenvatinib (E7080)], the results for the cell viability in the assay with IL-6-GFP PC-9GR and in the assay on IL-6-GFP PC-9 were 1.11 ± 0.064 and 0.9 ± 0.081, respectively.

`O=C(O)c1ccccc1O.[NaH]` [Sodium salicylate]: the cell viability in the assay with IL-6-GFP PC-9GR came out at 1.02 ± 0.2; with IL-6-GFP PC-9, 1.03 ± 0.12.

For the molecule `Nc1nc(CC(=O)Nc2ccc(CCNCC(O)c3ccccc3)cc2)cs1` (stereo not drawn) [Mirabegron], the figures for the cell viability in the assay on IL-6-GFP PC-9GR and in the assay with IL-6-GFP PC-9 were 1.09 ± 0.19 and 0.791 ± 0.035, respectively.

With `Cc1c(N)c(=O)n(-c2ccccc2)n1C` [4-Aminoantipyrine], the cell viability is 0.98 ± 0.13 in the assay with IL-6-GFP PC-9GR and 1.212 ± 0.0049 in the assay with IL-6-GFP PC-9.

In the case of `CCOC(=O)c1c(N)sc2c1CCN(Cc1ccccc1)C2.Cl` [Tinoridine hydrochloride], the figures for the cell viability in the assay with IL-6-GFP PC-9GR and with IL-6-GFP PC-9 were 1.12 ± 0.27 and 1.12 ± 0.061, respectively.

Regarding `Cl.Clc1ccc(CCCOCCCN2CCCCC2)cc1` [Pitolisant hydrochloride], the cell viability turned out to be 0.916 ± 0.11 in the assay with IL-6-GFP PC-9GR and 1.13 ± 0.28 in the assay on IL-6-GFP PC-9.

With `Cl.NC1=NCC2c3ccccc3Cc3ccccc3N12` (stereo not drawn) [Epinastine HCl], the cell viability in the assay on IL-6-GFP PC-9GR is 0.9943 ± 0.0026; in the assay on IL-6-GFP PC-9, 1.22 ± 0.014.

Turning to `NC1CCCCC1N.O=C([O-])C(=O)[O-].[Pt+2]` (stereo not drawn) [Oxaliplatin], the figures for the cell viability with IL-6-GFP PC-9GR and in the assay on IL-6-GFP PC-9 were 0.678 ± 0.016 and 1.2 ± 0.099, respectively.

`O=C(CCCCCCC(=O)Nc1ccccc1)NO` [Vorinostat (SAHA, MK0683)]: the cell viability amounted to 0.449 ± 0.048 in the assay with IL-6-GFP PC-9GR and 0.418 ± 0.095 with IL-6-GFP PC-9.

For `CCC1/C=C(\C)CC(C)CC(OC)C2OC(O)(C(=O)C(=O)N3CCCCC3C(=O)OC(/C(C)=C/C3CCC(Cl)C(OC)C3)C(C)C(O)CC1=O)C(C)CC2OC` (stereo not drawn) [Pimecrolimus], the cell viability amounted to 1 ± 0.18 in the assay with IL-6-GFP PC-9GR and 1.02 ± 0.071 in the assay with IL-6-GFP PC-9.

Consider `CCC1(O)CC2CN(CCc3c([nH]c4ccccc34)C(C(=O)OC)(c3cc4c(cc3OC)N(C=O)C3C(O)(C(=O)OC)C(OC(C)=O)C5(CC)C=CCN6CCC43C65)C2)C1` (stereo not drawn) [Vincristine], for which the cell viability stood at 0.556 ± 0.22 in the assay with IL-6-GFP PC-9GR and 0.631 ± 0.041 in the assay on IL-6-GFP PC-9.

In the case of `Cc1c(-c2ccc(-c3ccccc3F)cc2)nc2ccc(F)cc2c1C(=O)O` [Brequinar], the cell viability in the assay with IL-6-GFP PC-9GR amounted to 0.402 ± 0.11; in the assay with IL-6-GFP PC-9, 0.42356 ± 0.00032.

Regarding `COc1cc(C(=O)NS(=O)(=O)c2ccccc2C)ccc1Cc1cn(C)c2ccc(NC(=O)OC3CCCC3)cc12` [Zafirlukast], the cell viability with IL-6-GFP PC-9GR was 1.31 ± 0.026; in the assay with IL-6-GFP PC-9 it was 0.967 ± 0.023.

For `COc1nc(N)nc2c1ncn2C1OC(CO)C(O)C1O` (stereo not drawn) [Nelarabine], the figures for the cell viability with IL-6-GFP PC-9GR and with IL-6-GFP PC-9 were 1.12 ± 0.017 and 0.758 ± 0.029, respectively.

As for `CC(=O)Oc1ccccc1C(=O)O` [Aspirin], the cell viability was 1.05 ± 0.027 with IL-6-GFP PC-9GR and 1.23 ± 0.12 in the assay on IL-6-GFP PC-9.

On to `Cc1ccc(C2OC(CO)C(O)C(O)C2O)cc1Cc1ccc(-c2ccc(F)cc2)s1` (stereo not drawn) [Canagliflozin], for which the cell viability in the assay on IL-6-GFP PC-9GR was 1.14 ± 0.12; in the assay on IL-6-GFP PC-9, 1.16 ± 0.15.

With `COc1c2occc2c(OC)c2c(=O)cc(C)oc12` [Khellin], the cell viability with IL-6-GFP PC-9GR is 0.831 ± 0.16; in the assay on IL-6-GFP PC-9, 0.888 ± 0.17.

Regarding `COC1CC2CCC(C)C(O)(O2)C(=O)C(=O)N2CCCCC2C(=O)OC(C(C)CC2CCC(OP(C)(C)=O)C(OC)C2)CC(=O)C(C)/C=C(\C)C(O)C(OC)C(=O)C(C)CC(C)/C=C/C=C/C=C/1C` (stereo not drawn) [Ridaforolimus (Deforolimus, MK-8669)], the cell viability in the assay on IL-6-GFP PC-9GR stood at 1.15 ± 0.22; in the assay on IL-6-GFP PC-9, 0.571 ± 0.42.

As to `COC(=O)NC(C(=O)N1CCCC1c1ncc(-c2ccc3c(c2)OC(c2ccccc2)n2c-3cc3cc(-c4cnc(C5CCCN5C(=O)C(NC(=O)OC)C(C)C)[nH]4)ccc32)[nH]1)C(C)C` (stereo not drawn) [Elbasvir], the cell viability worked out at 0.497 ± 0.03 with IL-6-GFP PC-9GR and 0.809 ± 0.035 with IL-6-GFP PC-9.

With `COc1cc(/C=C/C(=O)/C=C(O)/C=C/c2ccc(O)c(OC)c2)ccc1O` [Curcumin], the values for the cell viability in the assay with IL-6-GFP PC-9GR and in the assay with IL-6-GFP PC-9 were 1.36 ± 0.48 and 0.985 ± 0.12, respectively.

Regarding `CC(=O)O.CCNC(=O)C1CCCN1C(=O)C(CCCNC(=N)N)NC(=O)C(CC(C)C)NC(=O)C(CC(C)C)NC(=O)C(Cc1ccc(O)cc1)NC(=O)C(CO)NC(=O)C(Cc1c[nH]c2ccccc12)NC(=O)C(Cc1c[nH]cn1)NC(=O)C1CCC(=O)N1` (stereo not drawn) [Leuprolide Acetate], the values for the cell viability in the assay with IL-6-GFP PC-9GR and in the assay with IL-6-GFP PC-9 were 1.16 ± 0.31 and 1.28 ± 0.073, respectively.

On to `Cl.c1ccc(CN(CC2=NCCN2)c2ccccc2)cc1` [Antazoline HCl], for which the cell viability in the assay on IL-6-GFP PC-9GR was 0.998 ± 0.082; in the assay with IL-6-GFP PC-9, 1.31 ± 0.11.

As for `CC(C)(C#N)c1cc(Cn2cncn2)cc(C(C)(C)C#N)c1` [Anastrozole], the cell viability amounted to 1.15 ± 0.045 in the assay with IL-6-GFP PC-9GR and 1.01 ± 0.078 with IL-6-GFP PC-9.

As for `CCC(Nc1ncnc2[nH]cnc12)c1nc2cccc(F)c2c(=O)n1-c1ccccc1` (stereo not drawn) [Idelalisib (CAL-101, GS-1101)], the cell viability in the assay on IL-6-GFP PC-9GR is 1.27 ± 0.14; in the assay with IL-6-GFP PC-9, 0.858 ± 0.15.

Regarding `Cc1ccc(C(C)C)cc2c(C)ccc1-2` [Guaiazulene], the values for the cell viability in the assay with IL-6-GFP PC-9GR and in the assay with IL-6-GFP PC-9 were 0.98 ± 0.15 and 0.275 ± 0.37, respectively.

In the case of `CN(N=O)C(=O)NC1C(O)OC(CO)C(O)C1O` (stereo not drawn) [Streptozotocin (STZ)], the cell viability is 1.23 ± 0.087 in the assay on IL-6-GFP PC-9GR and 0.636 ± 0.052 in the assay on IL-6-GFP PC-9.

Consider `CCc1nc(C(N)=O)c(Nc2ccc(N3CCC(N4CCN(C)CC4)CC3)c(OC)c2)nc1NC1CCOCC1` [Gilteritinib (ASP2215)], for which the cell viability in the assay on IL-6-GFP PC-9GR is 0.333 ± 0.021; in the assay with IL-6-GFP PC-9, 0.315 ± 0.11.

`Cc1cnc(C(=O)NC2CCCCC/C=C\C3CC3(C(=O)NS(=O)(=O)C3CC3)NC(=O)C3CC(Oc4nc5ccccc5c5ccccc45)CN3C2=O)cn1` (stereo not drawn) [Paritaprevir (ABT-450)]: the cell viability in the assay with IL-6-GFP PC-9GR was 0.779 ± 0.2; with IL-6-GFP PC-9, 0.874 ± 0.28.

As to `O=c1[nH]cc(F)c(=O)[nH]1` [Fluorouracil (5-Fluoracil, 5-FU)], the cell viability was determined as 0.731 ± 0.011 with IL-6-GFP PC-9GR and 0.537 ± 0.12 in the assay with IL-6-GFP PC-9.
